Pf Dd2 inh = blocks in vitro growth of P. falciparum Dd2. Potency, µM (doses to about 28.9 µM), inactives show top-dose activity, negative = inhibition, most hits filed as inhibitors. P. falciparum Dd2 growth, SYBR Green, 72 h. 4.3% of 120,000 active; active means well fitted inhibition curve with a large enough effect;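 further: plate controls were DMSO vehicle for no effect and reference drug for full effect; nearly all actives have a fitted effect of over 65% in size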
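Infected erythrocytes (Dd2, 0.3% parasitemia, 2.5% hematocrit final) are added to compound in RPMI-1640/Albumax II medium, grown 72 h at 37C in low oxygen, then lysed with saponin/Triton-X containing SYBR Green and read by fluorescence.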
Numbers without * were called inactive; [ ] = dose if it differs, or a comment. The full list was thinned out, with hits kept by preference. Potency means the concentration at half of the fitted maximal effect.

What do the screens show for `O=C(c1cccn2c(=O)c3cc(Cl)ccc3nc12)N1CCN(c2ccccc2F)CC1`?
Pf Dd2 inh: inactive

How did Cc1oc2c(c1C(=O)N1CCCC1)CN(Cc1cccc(F)c1)CC2 do in these assays?
Pf Dd2 inh: -21.3%

Results for COCCn1c(C)cnc1CC1CCCN(S(=O)(=O)c2cccc(F)c2)C1 (centres undefined) ?
Pf Dd2 inh: 8.91µM*

What do the screens show for `C=Cc1cccc(-c2nccn2-c2cccc(CN)c2)c1`?
Pf Dd2 inh: -28.3%

How did COc1cccc(NC(=O)N[C@H]2CCN(C(=O)CSC)[C@@H]2C(=O)N[C@H](Cc2ccccc2)C(N)=O)c1 do in these assays?
Pf Dd2 inh: -22.7%

What do the screens show for `Cc1ccc(Cn2c3ccccc3c3cnn(CC(=O)Nc4cc(Cl)ccc4C)c(=O)c32)cc1`?
Pf Dd2 inh: 11.6%

How did CCC(C)NC(=O)Cn1c(-c2cccs2)cc2cc(Cl)ccc21 (centres undefined) do in these assays?
Pf Dd2 inh: -10.9%

Results for COc1ccc(C(=O)Nc2ccc(-c3noc([C@@H]4CCCN4Cc4ccc(F)c(F)c4)n3)cn2)cc1 ?
Pf Dd2 inh: inactive

How did COc1ccccc1C(=O)N1CCC(n2cnnc2-c2ccccc2)C1 (centres undefined) do in these assays?
Pf Dd2 inh: 18.7%

How did O=C(N[C@H]1CCN2C(=O)c3cc(-c4ccc(Cl)cc4)ccc3NC(=O)[C@H]12)c1cccs1 do in these assays?
Pf Dd2 inh: -17.4%

Results for COC(=O)[C@@H]1C[C@H](NC(=O)c2cccc(-n3nnnc3C)c2)CN1C ?
Pf Dd2 inh: -8.9%

How did c1cnc2c(c1)nc1n2[C@@H](CNC2CCCCC2)COC1 do in these assays?
Pf Dd2 inh: 14.1µM*

Results for Cc1ccc(NC(=O)c2ccc3c(c2)N(C)C2CCCCN2C3=O)cc1 (centres undefined) ?
Pf Dd2 inh: inactive

Results for CCc1ccc(CNC(=O)C2(CC)CCCCC(=O)N2)cc1 (centres undefined) ?
Pf Dd2 inh: -13.9%

What do the screens show for `COc1ccc(-c2nn3c(=O)cc(CN4CCN(C(=O)COc5ccc(F)cc5)CC4)nc3s2)cc1`?
Pf Dd2 inh: -6.8%

What do the screens show for `CCOc1ccccc1N1CCN(C(=O)c2ccc3c(c2)N(C)C2CCCCN2C3=O)CC1` (centres undefined)?
Pf Dd2 inh: 5.01µM*

Results for O=C(NCCc1ccccc1)N(C1CCOCC1)C1CCN(Cc2ccsc2)CC1 ?
Pf Dd2 inh: -15.3%

How did CN1C[C@@H](NC(=O)c2ccc(-c3ccccc3)cc2)C[C@H]1c1nc(-c2ccncc2)no1 do in these assays?
Pf Dd2 inh: 11.2µM*

How did COc1ccc2ccc(OCc3nc(C(=O)N4CC(N5CCCCC5)C4)co3)cc2c1 do in these assays?
Pf Dd2 inh: 8.91µM*

How did CNCC(=O)N1CCC(C2CCN(C(=O)NC)CC2)C1 (centres undefined) do in these assays?
Pf Dd2 inh: 39.6%

Results for COc1ccc(CN2CCN(c3ncnc4sc5c(c34)CCCC5)CC2)cc1F ?
Pf Dd2 inh: -24.8%

How did O=C1Nc2ccccc2CC12CCCN2C1CCCCC1 (centres undefined) do in these assays?
Pf Dd2 inh: 10µM*

Results for COc1ccc(-c2cc(C[C@H]3CNCC[C@H]3CC(=O)N3CCOCC3)no2)cc1 ?
Pf Dd2 inh: 8.7%[44.1 µM]

What do the screens show for `O=C(N1CCCC1)C1(CCO)CCN(c2ncccn2)C1` (centres undefined)?
Pf Dd2 inh: 4.4%

What do the screens show for `CCCCc1cn(C[C@H]2CC3CCN2C[C@@H]3C(=O)NCCOC)nn1` (some centres undefined)?
Pf Dd2 inh: 15.0%[44.1 µM]

What do the screens show for `N#Cc1ccc(CN2CCCCCCNC(=O)[C@@H]3C[C@@H](C(=O)N4CCc5ccccc5C4)C[C@@H]32)cc1`?
Pf Dd2 inh: 2.82µM*

How did Cn1c(C(=O)NCc2cccnc2)cc2c1CCN(Cc1ccccc1)C2 do in these assays?
Pf Dd2 inh: inactive

How did O=C(NCc1ccc(Cl)cc1)c1ccc2cncn2c1 do in these assays?
Pf Dd2 inh: -9.0%[44.1 µM]

Results for CCOC(=O)C1=CN(CC(=O)Nc2ccc(OC)cc2)S(=O)(=O)N=C1C ?
Pf Dd2 inh: 20.6%

What do the screens show for `FC(F)(F)c1ccc(-c2noc(-c3ncn4c3COC(c3ccccc3Cl)C4)n2)cc1` (centres undefined)?
Pf Dd2 inh: -11.6%

Results for COc1cccc(NC(=O)CSc2nc3c([nH]c4ccccc43)c(=O)n2-c2ccccc2)c1 ?
Pf Dd2 inh: 5.62µM*

Results for CCOc1ccc(NS(=O)(=O)c2cc(Br)cc3c2N(C(=O)C2CC2)CC3)cc1 ?
Pf Dd2 inh: 34.8%

Results for CCOc1ccc(N2CC(c3nc4ccccc4n3CC(C)C)CC2=O)cc1 (centres undefined) ?
Pf Dd2 inh: -3.8%

How did O=S(=O)(c1cccs1)N1CC(c2nc(-c3ccncc3)no2)C1 do in these assays?
Pf Dd2 inh: -10.3%

How did CC(C)CCN1CCOc2cc(C(=O)Nc3ccncn3)ccc2C1 do in these assays?
Pf Dd2 inh: -3.7%[44.1 µM]

Results for COc1ccc(C(=O)N2CCCCCNC(=O)[C@@H]3CCC[C@@H]32)cc1 ?
Pf Dd2 inh: inactive

Results for CCN(CC)C(=O)c1c(C)sc2ccn(Cc3ccc(F)cc3)c(=O)c12 ?
Pf Dd2 inh: inactive

Results for CCOC(=O)c1c(NC(=O)COc2ccccc2)sc(C(C)=O)c1C ?
Pf Dd2 inh: 14.7%

What do the screens show for `CCCNC(=O)C(NC(=O)c1ccc(OC)cc1)C1CCN(C(=O)COC)CC1` (centres undefined)?
Pf Dd2 inh: 3.1%

How did CC1CCC(Nc2ncnc3onc(-c4ccc(Cl)cc4)c23)CC1 (centres undefined) do in these assays?
Pf Dd2 inh: 4.47µM*

Results for CC(=O)N1C[C@@H](CN(C)C)[C@H](NS(=O)(=O)c2cccc(C#N)c2)C1 ?
Pf Dd2 inh: 7.1%

Results for Cc1cnc(CC2CCN(S(=O)(=O)c3cn(C)cn3)C2)n1Cc1ccccc1 (centres undefined) ?
Pf Dd2 inh: -19.0%

How did Cc1noc(C)c1[S+](=O)([O-])N1CCC2(COC(=O)N2Cc2ccccc2)C1 (centres undefined) do in these assays?
Pf Dd2 inh: 3.7%[44.1 µM]

What do the screens show for `Cc1ccc(CNC(=O)c2c(OCC(C)C)cc(=O)n3c2CCCCC3)o1`?
Pf Dd2 inh: -0.9%

Results for CNC(=O)[C@@H](c1ccccc1F)N1CCC[C@H]1C(=O)NCC1CC1 ?
Pf Dd2 inh: 13.1%[44.1 µM]

Results for N#C/C(=C\c1ccc(Cl)cc1)c1nc2ccccc2[nH]1 ?
Pf Dd2 inh: inactive

Results for COc1ccc(CN2CCC3(C2)C(=O)N(c2ccccc2)c2ccccc23)cc1 (centres undefined) ?
Pf Dd2 inh: 8.91µM*

What do the screens show for `CCOc1ccc(-c2nc(SCC(=O)Nc3ccc4c(c3)OCCO4)c(-c3ccc(F)cc3)[nH]2)cc1`?
Pf Dd2 inh: -18.8%

Results for O=C(NC1CCCCC1)N1Cc2[nH]cnc2C[C@H]1c1nc(-c2ccc3ccccc3c2)no1 ?
Pf Dd2 inh: inactive

Results for CC1=C[C@@H](CNC(=O)COc2ccccc2)[C@H](C(C)C)C[C@H]1CC(=O)NCCN1CCOCC1 ?
Pf Dd2 inh: inactive

How did O=c1n(-c2ccc([N+](=O)[O-])cc2)nc2n1CCN(Cc1ccc(C(F)(F)F)cc1)C2 do in these assays?
Pf Dd2 inh: inactive

Results for O=C(C(=O)N1CCc2[nH]nc(-c3cccc4ccccc34)c2C1)c1cccnc1 ?
Pf Dd2 inh: -26.5%

Results for O=C(C1CCCC1)N1CC2(CCN(C3CCCCC3)C2)Cc2ccccc21 (centres undefined) ?
Pf Dd2 inh: 10µM*

What do the screens show for `CC1(c2ccccc2)N(Cc2ccccc2C#N)C(=O)OC12CCN(C(=O)c1ccc(F)cc1)CC2` (centres undefined)?
Pf Dd2 inh: inactive

How did Cc1ccccc1CN1C(=O)c2ccccc2Sc2ccc(C(=O)O)cc21 do in these assays?
Pf Dd2 inh: 13.2%
